Results taken from the supplement of paper PMC10681739.

Molecular target: T1, ETS1 (UniProt P14921)
T1 sequence: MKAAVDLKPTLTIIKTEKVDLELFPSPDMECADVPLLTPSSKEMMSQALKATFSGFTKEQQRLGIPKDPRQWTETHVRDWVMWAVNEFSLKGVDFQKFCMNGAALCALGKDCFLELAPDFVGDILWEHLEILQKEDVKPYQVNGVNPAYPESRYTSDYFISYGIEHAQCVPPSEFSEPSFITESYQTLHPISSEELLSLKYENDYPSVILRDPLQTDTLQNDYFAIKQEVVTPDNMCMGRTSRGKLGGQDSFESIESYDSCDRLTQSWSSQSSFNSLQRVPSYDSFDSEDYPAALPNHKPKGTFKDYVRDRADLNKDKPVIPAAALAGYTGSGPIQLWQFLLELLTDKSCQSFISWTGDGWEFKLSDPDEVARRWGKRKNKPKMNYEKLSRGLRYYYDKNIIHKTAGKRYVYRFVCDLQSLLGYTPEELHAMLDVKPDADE
Assay: ETS1 binding intensity (PBM fluorescence) in presence of RUNX1, normalised to ETS1-only experiment (arbitrary fluorescence units); higher = stronger binding
Settings: ETS1 concentration 1 nM; RUNX1 concentration 25 nM
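For RUNX1 binding intensity (PBM fluorescence) in presence of ETS1, normalised to RUNX1-only experiment in this document: Full-length recombinant human ETS1 or RUNX1 bound to double-stranded 36-bp genomic probes on microarrays, detected by protein-specific primary antibody and Alexa488 secondary, spot fluorescence as median of four replicate spots.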

| Sequence | ETS1 binding intensity |
| --- | --- |
| TGGAGTGAAGCGGCTTCCTTGCGGTTGTGTGCGTGT | 799 |
| TGGAACAATGCTGCTTCCTGTGGGTGTCCCCCGGCC | 1400 |
| CTGAAGAGGAAATGTATTCCTCATGTTGTGGTTGGC | 1980 |
| CGGGGCTTCCGGCGCGCTGCCTTGTGGGCACGGTAG | 611 |
| GAGACTTTCGCTTCCGGCTGCCGCAGGCGCTTCGCT | 1700 |
| CCCTGGGGCCCCACTTCCTTGCCCACAAGAAAGGAC | 446 |
| CCTCTGTTCTTCACAGGAAGCCACAGGCCTCCCCTG | 3160 |
| CAGGCCTTTCCTGCTATCGTTTGTGGTTTGAGCAGT | 1120 |
| GGGGTCAGGAAATGGGTGTGCCGCGGGTAAGGCGCT | 921 |
| GTGCCCCGGACCTACGGATACCACACACAGACAGGC | 460 |
| CTTGTGCCTACATCCTGTAGCTGTGGTTTAGGGACG | 6810 |
| TGGGAACTTCCTGTGGAGGAGTGCATTGTGGGACTT | 726 |
| AGCCTTAATTACCCGGAAGTGCGGTCCCAGGGACTT | 12200 |
| TTAGGCAGAGCTCATTTCCGCCCACATCAAAAGTAA | 1990 |
| TGCTTAGCAGGAAGTTAGTCTGCCTGTGGTAGCTCC | 3470 |
| GGCAAACAGGAAACACTCCCAGGGCTGTGGGCTCCT | 1790 |
| GAGGACTTCCGGGTGCGTGTGATATCTGCGGGCCCG | 793 |
| GGCCCTTCTGGGGCAGGATGTGGTGCCTGCCAAAGG | 6110 |
| TGACTTCCGGTCCGTAGTGGGGCCTGCGGTGGGAGT | 10700 |
| TAAAGAAACAGGATGACTGTGGTTTACTGCGAGCAT | 1000 |

| Sequence | ETS1 binding intensity |
| --- | --- |
| CCAGCAAAGGAAGCTTGGTCAACCACAGCAGCCTGT | 463 |
| TACATCTTCAGAGGAAGTGGGTTTGTGTATCTTTGA | 3750 |
| GACAGAGGAAACTAGGTGTGACAACCACAAACAGCT | 651 |
| GAAGCCCAACAGGATGCCGAGTAACCACCCACTGAA | 1120 |
| AGCACAAACCCAGGATGTGGTAAATGAAATGAAAAA | 5210 |
| TTCAGGAAATGCAAACGGCTGCAGAGACCGCAGAGG | 2490 |
| GCCAGGGCAGGAAGTTGCTAACCGCCCCAGAGCAGG | 4850 |
| AGCTGCAGTTGGGCAGGAAACCACAATGTCGAAGAC | 5770 |
| CCCCTATATCACAGGATGCCGCAAACTAGTAACAGG | 2210 |
| GGCTTCCGGCGGGGTACCCTCCTCTGTGGGCGGGGC | 572 |
| CTGCTGCTTTTAGGATGTGGTTTTATTATTGTCGGG | 4960 |
| AAGACAACATCCTGCCGGCACAGCCTGCGGGTTACT | 1480 |
| ACGCGCTCCCTCACTTCCTGCGGCTTTTGGTCCCTC | 1500 |
| TCGTGTTCTCTTCCGTTCTGTGGTAGCTTTTTGGTA | 557 |
| CACCCGAACGGAAACACCTGCGGCTGAGGGGAGGGG | 1110 |
| TTTTTAAGGTCAGGATGTGGGCACATCTAAGGGGCA | 1730 |
| GGGGCAGCTTCCGGCAGGAGAGCCCGCATTCACGGC | 751 |
| TTGCTCCCGGAAGCCCCGCCCGACCGCGGCTCCTGA | 1970 |
| TCCCTCATGAGCTTCTTCCGCCCGCAACACGAGACT | 481 |
| TCGGAGACGGCGAAAGGAAACCGCAAGGAGGCCACC | 2820 |

Molecular target: RUNX1 (UniProt Q01196)
Sequence (Q01196 whole entry): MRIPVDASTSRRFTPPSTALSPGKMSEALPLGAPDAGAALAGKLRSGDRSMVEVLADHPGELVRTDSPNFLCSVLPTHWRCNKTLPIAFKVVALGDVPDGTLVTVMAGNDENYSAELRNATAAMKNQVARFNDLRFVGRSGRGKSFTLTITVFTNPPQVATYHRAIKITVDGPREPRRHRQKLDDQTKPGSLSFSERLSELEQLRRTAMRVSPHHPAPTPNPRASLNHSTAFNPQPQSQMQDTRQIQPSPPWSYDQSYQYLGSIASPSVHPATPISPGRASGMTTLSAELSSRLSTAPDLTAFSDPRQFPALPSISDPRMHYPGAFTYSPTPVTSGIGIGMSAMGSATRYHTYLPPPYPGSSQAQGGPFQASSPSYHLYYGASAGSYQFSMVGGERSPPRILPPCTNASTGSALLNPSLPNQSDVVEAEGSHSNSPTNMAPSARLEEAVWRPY
Assay: RUNX1 binding intensity (PBM fluorescence) in presence of ETS1, normalised to RUNX1-only experiment (arbitrary fluorescence units); higher = stronger binding
Settings: RUNX1 concentration 2 nM; ETS1 concentration 25 nM
Method: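 Cooperative gcPBM on 36-bp genomic probes with neighbouring ETS1 and RUNX1 sites. Recombinant human RUNX1 (2 nM) was incubated alone or with ETS1 (25 nM) and detected with anti-RUNX1 antibody plus Alexa488 secondary. Values are medians over 4 replicate spots; the RUNX1+ETS1 data were normalised to the RUNX1-only data. The probes sit in constant array flanks that are not printed.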

| Sequence | RUNX1 binding intensity |
| --- | --- |
| TGGAGTGAAGCGGCTTCCTTGCGGTTGTGTGCGTGT | 2630 |
| TGGAACAATGCTGCTTCCTGTGGGTGTCCCCCGGCC | 1330 |
| CTGAAGAGGAAATGTATTCCTCATGTTGTGGTTGGC | 878 |
| CGGGGCTTCCGGCGCGCTGCCTTGTGGGCACGGTAG | 1390 |
| GAGACTTTCGCTTCCGGCTGCCGCAGGCGCTTCGCT | 1550 |
| CCCTGGGGCCCCACTTCCTTGCCCACAAGAAAGGAC | 1360 |
| CCTCTGTTCTTCACAGGAAGCCACAGGCCTCCCCTG | 1050 |
| CAGGCCTTTCCTGCTATCGTTTGTGGTTTGAGCAGT | 3830 |
| GGGGTCAGGAAATGGGTGTGCCGCGGGTAAGGCGCT | 984 |
| GTGCCCCGGACCTACGGATACCACACACAGACAGGC | 869 |
| CTTGTGCCTACATCCTGTAGCTGTGGTTTAGGGACG | 2050 |
| TGGGAACTTCCTGTGGAGGAGTGCATTGTGGGACTT | 1630 |
| AGCCTTAATTACCCGGAAGTGCGGTCCCAGGGACTT | 1710 |
| TTAGGCAGAGCTCATTTCCGCCCACATCAAAAGTAA | 1110 |
| TGCTTAGCAGGAAGTTAGTCTGCCTGTGGTAGCTCC | 1020 |
| GGCAAACAGGAAACACTCCCAGGGCTGTGGGCTCCT | 1150 |
| GAGGACTTCCGGGTGCGTGTGATATCTGCGGGCCCG | 2110 |
| GGCCCTTCTGGGGCAGGATGTGGTGCCTGCCAAAGG | 891 |
| TGACTTCCGGTCCGTAGTGGGGCCTGCGGTGGGAGT | 3180 |
| TAAAGAAACAGGATGACTGTGGTTTACTGCGAGCAT | 1150 |

| Sequence | RUNX1 binding intensity |
| --- | --- |
| CCAGCAAAGGAAGCTTGGTCAACCACAGCAGCCTGT | 891 |
| TACATCTTCAGAGGAAGTGGGTTTGTGTATCTTTGA | 1380 |
| GACAGAGGAAACTAGGTGTGACAACCACAAACAGCT | 785 |
| GAAGCCCAACAGGATGCCGAGTAACCACCCACTGAA | 924 |
| AGCACAAACCCAGGATGTGGTAAATGAAATGAAAAA | 1460 |
| TTCAGGAAATGCAAACGGCTGCAGAGACCGCAGAGG | 1090 |
| GCCAGGGCAGGAAGTTGCTAACCGCCCCAGAGCAGG | 1460 |
| AGCTGCAGTTGGGCAGGAAACCACAATGTCGAAGAC | 2400 |
| CCCCTATATCACAGGATGCCGCAAACTAGTAACAGG | 993 |
| GGCTTCCGGCGGGGTACCCTCCTCTGTGGGCGGGGC | 1750 |
| CTGCTGCTTTTAGGATGTGGTTTTATTATTGTCGGG | 1340 |
| AAGACAACATCCTGCCGGCACAGCCTGCGGGTTACT | 1420 |
| ACGCGCTCCCTCACTTCCTGCGGCTTTTGGTCCCTC | 2800 |
| TCGTGTTCTCTTCCGTTCTGTGGTAGCTTTTTGGTA | 1870 |
| CACCCGAACGGAAACACCTGCGGCTGAGGGGAGGGG | 938 |
| TTTTTAAGGTCAGGATGTGGGCACATCTAAGGGGCA | 1370 |
| GGGGCAGCTTCCGGCAGGAGAGCCCGCATTCACGGC | 2360 |
| TTGCTCCCGGAAGCCCCGCCCGACCGCGGCTCCTGA | 1210 |
| TCCCTCATGAGCTTCTTCCGCCCGCAACACGAGACT | 1840 |
| TCGGAGACGGCGAAAGGAAACCGCAAGGAGGCCACC | 9290 |
